Results: article PMC11062922 (Nature Chemical Biology, 2023)
Where two headings read alike, the source gives them in different places.

System: PLK4
Conditions: read-out: apparent Kd, n = 1

Lestaurtinib was tested, and the potency estimated from few doses (compound concentrations:100 nM and 1000 nM (sheet 'Lestaurtinib' of Supplementary Table 1),run:Lestaurtinib_02422_R1,Plate:MR006) was 0.0566 µM, the potency estimated from few doses (compound concentrations:100 nM and 1000 nM (sheet 'Lestaurtinib' of Supplementary Table 1),run:Lestaurtinib_02422_R3,Plate:MR006) was 0.0608 µM and the potency estimated from few doses (compound concentrations:100 nM and 1000 nM (sheet 'Lestaurtinib' of Supplementary Table 1),run:Lestaurtinib_02437_R1,Plate:MR007) was 0.0581 µM. It also gave a potency estimated from few doses (compound concentrations:100 nM and 1000 nM (sheet 'Lestaurtinib' of Supplementary Table 1),run:Lestaurtinib_02437_R2,Plate:MR007) of 0.0616 µM, a potency estimated from few doses (compound concentrations:100 nM and 1000 nM (sheet 'Lestaurtinib' of Supplementary Table 1),run:Lestaurtinib_02437_R3,Plate:MR007) of 0.041 µM and a potency estimated from few doses (compound concentrations:100 nM and 1000 nM (sheet 'Lestaurtinib' of Supplementary Table 1),run:Lestaurtinib_02438_R2,Plate:MR008) of 0.0706 µM. The potency estimated from few doses (compound concentrations:100 nM and 1000 nM (sheet 'Lestaurtinib' of Supplementary Table 1),run:Lestaurtinib_02438_R3,Plate:MR008) was 0.0679 µM, the potency estimated from few doses (compound concentrations:100 nM and 1000 nM (sheet 'Lestaurtinib' of Supplementary Table 1),run:Lestaurtinib_02443_R1,Plate:MR009) was 0.0703 µM and the potency estimated from few doses (compound concentrations:100 nM and 1000 nM (sheet 'Lestaurtinib' of Supplementary Table 1),run:Lestaurtinib_02443_R2,Plate:MR009) was 0.081 µM. It also gave a potency estimated from few doses (compound concentrations:100 nM and 1000 nM (sheet 'Lestaurtinib' of Supplementary Table 1),run:Lestaurtinib_02443_R3,Plate:MR009) of 0.0626 µM, a potency estimated from few doses (compound concentrations:100 nM and 1000 nM (sheet 'Lestaurtinib' of Supplementary Table 1),run:Lestaurtinib_02473_R3,Plate:MR010) of 0.0431 µM and a potency estimated from few doses (compound concentrations:100 nM and 1000 nM (sheet 'Lestaurtinib' of Supplementary Table 1),run:Lestaurtinib_02482_R2,Plate:MR011) of 0.113 µM. The potency estimated from few doses (compound concentrations:100 nM and 1000 nM (sheet 'Lestaurtinib' of Supplementary Table 1),run:Lestaurtinib_02487_R1,Plate:MR012) was 0.0791 µM, the potency estimated from few doses (compound concentrations:100 nM and 1000 nM (sheet 'Lestaurtinib' of Supplementary Table 1),run:Lestaurtinib_02487_R3,Plate:MR012) was 0.0839 µM and the potency estimated from few doses (compound concentrations:100 nM and 1000 nM (sheet 'Lestaurtinib' of Supplementary Table 1),run:Lestaurtinib_02496_R1,Plate:MR013) was 0.0782 µM. It also gave a potency estimated from few doses (compound concentrations:100 nM and 1000 nM (sheet 'Lestaurtinib' of Supplementary Table 1),run:Lestaurtinib_02496_R2,Plate:MR013) of 0.0941 µM, a potency estimated from few doses (compound concentrations:100 nM and 1000 nM (sheet 'Lestaurtinib' of Supplementary Table 1),run:Lestaurtinib_02496_R3,Plate:MR013) of 0.0536 µM and a potency estimated from few doses (compound concentrations:100 nM and 1000 nM (sheet 'Lestaurtinib' of Supplementary Table 1),run:Lestaurtinib_02566_R2,Plate:MR014) of 0.056 µM. For the same substance, the potency estimated from few doses (compound concentrations:100 nM and 1000 nM (sheet 'Lestaurtinib' of Supplementary Table 1),run:Lestaurtinib_02566_R3,Plate:MR014) was 0.0927 µM, the potency estimated from few doses (compound concentrations:100 nM and 1000 nM (sheet 'Lestaurtinib' of Supplementary Table 1),run:Lestaurtinib_02572_R1,Plate:MR015) was 0.0501 µM and the potency estimated from few doses (compound concentrations:100 nM and 1000 nM (sheet 'Lestaurtinib' of Supplementary Table 1),run:Lestaurtinib_02572_R2,Plate:MR015) was 0.0776 µM. For the same substance, the potency estimated from few doses (compound concentrations:100 nM and 1000 nM (sheet 'Lestaurtinib' of Supplementary Table 1),run:Lestaurtinib_02577_R1,Plate:MR016) was 0.0559 µM, the potency estimated from few doses (compound concentrations:100 nM and 1000 nM (sheet 'Lestaurtinib' of Supplementary Table 1),run:Lestaurtinib_02577_R3,Plate:MR016) was 0.0351 µM and the potency estimated from few doses (compound concentrations:100 nM and 1000 nM (sheet 'Lestaurtinib' of Supplementary Table 1),run:Lestaurtinib_02584_R1,Plate:MR017) was 0.0566 µM. For the same substance, the potency estimated from few doses (compound concentrations:100 nM and 1000 nM (sheet 'Lestaurtinib' of Supplementary Table 1),run:Lestaurtinib_02584_R2,Plate:MR017) was 0.0798 µM, the potency estimated from few doses (compound concentrations:100 nM and 1000 nM (sheet 'Lestaurtinib' of Supplementary Table 1),run:Lestaurtinib_02584_R3,Plate:MR017) was 0.0763 µM and the potency estimated from few doses (compound concentrations:100 nM and 1000 nM (sheet 'Lestaurtinib' of Supplementary Table 1),run:Lestaurtinib_02601_R3,Plate:MR018) was 0.0591 µM. The potency estimated from few doses (compound concentrations:100 nM and 1000 nM (sheet 'Lestaurtinib' of Supplementary Table 1),run:Lestaurtinib_02606_R2,Plate:MR019) was 0.0687 µM, the potency estimated from few doses (compound concentrations:100 nM and 1000 nM (sheet 'Lestaurtinib' of Supplementary Table 1),run:Lestaurtinib_02606_R3,Plate:MR019) was 0.058 µM and the potency estimated from few doses (compound concentrations:100 nM and 1000 nM (sheet 'Lestaurtinib' of Supplementary Table 1),run:Lestaurtinib_02624_R1,Plate:MR020) was 0.169 µM. For the same substance, the potency estimated from few doses (compound concentrations:100 nM and 1000 nM (sheet 'Lestaurtinib' of Supplementary Table 1),run:Lestaurtinib_02624_R3,Plate:MR020) was 0.0472 µM, the potency estimated from few doses (compound concentrations:100 nM and 1000 nM (sheet 'Lestaurtinib' of Supplementary Table 1),run:Lestaurtinib_02724_R1,Plate:MR021) was 0.0706 µM and the potency estimated from few doses (compound concentrations:100 nM and 1000 nM (sheet 'Lestaurtinib' of Supplementary Table 1),run:Lestaurtinib_02724_R2,Plate:MR021) was 0.0577 µM. For the same substance, the potency estimated from few doses (compound concentrations:100 nM and 1000 nM (sheet 'Lestaurtinib' of Supplementary Table 1),run:Lestaurtinib_02724_R3,Plate:MR021) was 0.0868 µM, the potency estimated from few doses (compound concentrations:100 nM and 1000 nM (sheet 'Lestaurtinib' of Supplementary Table 1),run:Lestaurtinib_02741_R1,Plate:MR023) was 0.235 µM and the potency estimated from few doses (compound concentrations:100 nM and 1000 nM (sheet 'Lestaurtinib' of Supplementary Table 1),run:Lestaurtinib_02741_R2,Plate:MR023) was 0.213 µM. It also gave a potency estimated from few doses (compound concentrations:100 nM and 1000 nM (sheet 'Lestaurtinib' of Supplementary Table 1),run:Lestaurtinib_02741_R3,Plate:MR023) of 0.215 µM, a potency estimated from few doses (compound concentrations:100 nM and 1000 nM (sheet 'Lestaurtinib' of Supplementary Table 1),run:Lestaurtinib_02748_R2,Plate:MR024) of 0.0807 µM and a potency estimated from few doses (compound concentrations:100 nM and 1000 nM (sheet 'Lestaurtinib' of Supplementary Table 1),run:Lestaurtinib_02752_R1,Plate:MR025) of 0.0937 µM. It also gave a potency estimated from few doses (compound concentrations:100 nM and 1000 nM (sheet 'Lestaurtinib' of Supplementary Table 1),run:Lestaurtinib_02752_R2,Plate:MR025) of 0.0686 µM, a potency estimated from few doses (compound concentrations:100 nM and 1000 nM (sheet 'Lestaurtinib' of Supplementary Table 1),run:Lestaurtinib_02765_R1,Plate:MR026) of 0.165 µM and a potency estimated from few doses (compound concentrations:100 nM and 1000 nM (sheet 'Lestaurtinib' of Supplementary Table 1),run:Lestaurtinib_02766_R1,Plate:MR027) of 0.0565 µM.
